Source: the supplement of paper PMC6555819

Assays:
Test in all cases: PBM binding z-score (relative to random genomic background probes); higher = stronger binding; sequences stand for … in GC…GCGATTGACAGCGTAGAATGAAGG
[1] = test system: PPARg:RXRa DBDmut IVT, anti-RXR (DBD mutation: RXRa K156A/R161A, NR concentration 270 nM, RXRa partner concentration 90 nM)
How it was run: (§1)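 Random background probes are the reference for binding z-scores. These scores derive from regression-normalized fluorescence on custom Agilent 4×180K protein-binding microarrays incubated 1 h with ligand-free nuclear receptor dimers. Binding was detected with antibodies against each partner (one per run).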

[2] = test system: PPARg:RXRa IVT, anti-PPARg (NR concentration 270 nM, RXRa partner concentration 90 nM)
How it was run: as §1

[3] = test system: PPARg DBDmut:RXRa IVT, anti-PPARg (DBD mutation: PPARg1 K132A/R137A, NR concentration 270 nM, RXRa partner concentration 90 nM)
How it was run: as §1

[4] = test system: PPARg DBDmut IVT, anti-PPARg (DBD mutation: PPARg1 K132A/R137A, NR concentration 270 nM)
How it was run: as §1

[5] = test system: PPARg homodimer (NR concentration 180 nM)
How it was run: as §1

[6] = test system: PXR:RXRa (NR concentration 270 nM, RXRa partner concentration 90 nM)
How it was run: as §1

[7] = test system: PXR homodimer (NR concentration 270 nM)
How it was run: as §1

[8] = test system: RARa:RXR (NR concentration 270 nM, RXRa partner concentration 90 nM)
How it was run: as §1

[9] = test system: RARa homodimer (NR concentration 270 nM)
How it was run: as §1

[10] = test system: RARb:RXRa (NR concentration 270 nM, RXRa partner concentration 90 nM)
How it was run: as §1

| Sequence | PBM binding z-score [1] | PBM binding z-score [2] | PBM binding z-score [3] | PBM binding z-score [4] | PBM binding z-score [5] | PBM binding z-score [6] | PBM binding z-score [7] | PBM binding z-score [8] | PBM binding z-score [9] | PBM binding z-score [10] |
| --- | --- | --- | --- | --- | --- | --- | --- | --- | --- | --- |
| ATCTCTAGGTAACAAGTCCAGTGAAAGAGAGGAC | 3.01 | 2.6 | 0.767 | 1.29 | 0.367 | 0.433 | 0.215 | 0.195 | 0.924 | 0.473 |
| CCAACTAGGTCAAGGACAGTGAATCTCCGCACGC | 7.53 | 7.55 | 1.93 | 1.81 | 2.38 | 1.23 | 0.209 | 2.01 | 1.21 | 3.98 |
| ATCCCTAGGTAAAGTTCAGTGAAAGATCGATAGA | 0.383 | 1.01 | 0.372 | 0.771 | 1.6 | 1.63 | 2.29 | 0.943 | 1.49 | 2.39 |
| TCTGCTAGGTCAAGGATGGTCAGCTAATCTGCTA | 4.19 | 4.08 | -0.492 | 0.24 | 0.578 | 1.23 | -0.697 | 2.26 | -0.712 | 3.97 |
| AGTCAAAGTTCATCCAGGTAACGTAAGATATGCT | 0.286 | 3.48 | 1.21 | 1.23 | 2.63 | 5.26 | 8.19 | 3.69 | 1.34 | 4.83 |
| CCTAGCAGGCCAGGGTCACTCACGCATTTCGCTT | 0.345 | 0.942 | -0.473 | -1.26 | 1.45 | 2.31 | -0.101 | 3.17 | 0.177 | 2.41 |
| TATACAGGGTCAAAGGCCAGTGTACGAATGTCGA | 1.89 | 5.07 | 2.16 | 0.623 | 2.38 | 4.13 | 0.622 | 5.66 | 0.468 | 4.57 |
| CCTACTGGGCCAAGGTCATTGATCAGTCAAAGCA | 3.5 | 4.5 | -0.374 | -1.03 | 1.27 | 3.3 | 0.534 | 3.29 | -0.4 | 3.27 |
| TAGCCTAGGTCATTGGGCCAGTATTGTACGCATC | 2.88 | 3.82 | 0.545 | -0.273 | 1.88 | 1.57 | -0.247 | 2.41 | -0.7 | 3.58 |
| CCTAGCAGGCCAATCTGGGTCACTAAAGGCTTGA | 4 | 4.94 | -0.0852 | -0.774 | 0.49 | 0.325 | -0.597 | 1.13 | -0.281 | 1.23 |
| ACTATAAGTTGAGACGAGGGCAACCGATAGGTTG | 0.251 | 0.388 | 0.373 | -0.377 | 0.181 | 3.22 | 0.715 | 1.53 | 0.18 | 1.53 |
| CCGACTGGGGCAACGTTACCATAACGCACAGCCA | 4.02 | 3.62 | -0.725 | -0.25 | -0.224 | -0.885 | -0.271 | -0.695 | -0.177 | 0.224 |
| ACTAGCAGGCCAAGTTTGGGTCACTCAGACAAAG | 0.651 | 1.1 | -0.577 | -0.242 | 0.405 | 0.515 | -0.504 | 1.43 | -0.139 | 1.71 |
| TAGCCTAGGTCATGCGGGCCAGTCTAGTGTCGGC | 1.3 | 2.93 | 0.182 | 0.146 | 0.871 | 1.4 | -0.585 | 2.48 | -0.19 | 3.86 |
| TCCATTAGTTGATTAGGGCAACCGAAACAGCGGA | 2.08 | 1.28 | 0.323 | 0.941 | 0.749 | 0.562 | 0.0879 | 0.689 | 0.398 | 1 |
| CCGACTGGGGCATGAGGTTACCATAAGCCAGCCC | 3.01 | 3.6 | -1.07 | -0.773 | 0.383 | 0.287 | -0.219 | 1.06 | -0.49 | 1.42 |
| TCTATAAGTTGAAGGGCAACCGACGAGTCCGTTT | 2.03 | 0.839 | 0.713 | 0.947 | 0.68 | 0.812 | 0.652 | 0.558 | 0.192 | 1.93 |
| CTCGAAAGATCGGTTGAGGTGAGTATACGGATAA | -0.303 | 0.165 | 0.37 | 0.142 | -0.353 | -0.0362 | -0.0981 | 0.657 | -0.222 | 0.00694 |
| CGAACGGGGGCATGAGTTGATAGCAAATGCCGAT | 3.7 | 5.31 | 8.66 | 10 | 2.78 | 3.06 | 1.34 | 2.78 | 0.977 | 2.79 |
| CCTCCTGGGCCATCAGGTCATTGATATCAACGTT | 0.202 | 1.81 | -1.18 | -0.736 | 0.643 | 1.34 | 0.852 | 2.16 | -0.969 | 1.99 |
| CCGAGTAGGTTATGGGTCATTCAGGCAACGGTGA | 3.95 | 4.54 | -0.0117 | -0.483 | 1.77 | 2.17 | 0.442 | 3.06 | 1.09 | 2.3 |
| CCTAGGTGGTCAGGAGGTCACACACCGGATATGA | 0.549 | 3.02 | -0.0513 | -0.161 | 3.26 | 4.04 | 1.33 | 4.78 | 1.85 | 3.71 |
| TCTTGAAGATCAGCAGGTTAAGAAAGCTGGCCAA | 1.75 | -0.514 | -1.09 | -0.481 | -0.436 | 0.0848 | -0.299 | 0.104 | -0.00981 | 0.0583 |
